Pf growth 48h: inhibits P. falciparum growth in the first generation, 48 h. AID 504832. P. falciparum luciferase growth in erythrocytes, 48 h. 5.9% of 310,000 active. Potency, µM (series often up to 28.7 µM), inactives show at the top dose activity change, negative = inhibition, hits mostly inhibitors; also: potency is read from the fitted curve at half-maximal effect
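A one-generation exposure of luciferase-tagged malaria parasites in RPMI 1640/Albumax erythrocyte culture, 37 C and 5% CO2. Inhibition is inferred from decreased luminescence after adding detection reagent.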
Pf growth 96h: inhibits malaria parasite growth, 96 h | 6.9% of 320,000 active | P. falciparum luciferase reporter growth, 96 h | Potency, µM (highest dose often 28.7 µM), inactives show at the top dose activity change, negative = inhibition, most hits filed as inhibitors; also: potency is read from the fitted curve at half-maximal effect
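Delayed-death screen, second-generation endpoint: infected erythrocytes, 2% hematocrit, 0.05% parasitemia final; 96 hours at 37 C, 5% CO2; luciferase detection reagent; luminescence decrease equals reduced growth.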
HCV inhibitor: HCV inhibition; Huh7.5.1 HCVcc-Cre infection, luciferase reporter, 44 h; Potency, µM (series often up to 41.8 µM), inactives show at the highest dose activity change, negative = inhibition, most hits filed as inhibitors; 3.4% of 340,000 active; also: potency is read from the fitted curve at half-maximal effect
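Seed cells (1,000/well) for 4 h; treat with compound and infect with HCVcc-Cre, moi about 0.5. Incubate 44 h, then detect luciferase activity.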
HCMV inh: inhibitors of human cytomegalovirus. HFF cells, HCMV-luciferase reporter, 72 h; hits give low values. activity change, negative = inhibition, % at 57.5 µM. 4.5% of 410,000 active. AID 1259415; in the data active = activity change below about -60%; inconclusive = no clear call, values can overlap the other calls; inactive = above about -39%
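Steps: HFFs plated, 16 h 37C; compounds added; HCMV-luciferase added to MOI 1 PFU/cell; 72 h 37C; OneGlo reagent, 5 min room temperature; luminescence read, normalized to controls.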
The depositor's hits bear a star; ? = inconclusive; / = no result given; [ ] = dose if it differs, or a comment. An excerpt weighted towards active compounds, which were near 13% of everything screened. Unless noted, calls follow the shape of the dose curve; as a rule, active = well fitted inhibition curve with a large enough effect; inconclusive = small, poorly fitted or top-dose-only effect, or another doubt; inactive = no such curve, though single readings can be large or run the other way. % is scaled to controls: 0 for no effect and ±100 for the full control effect.

SMILES	Pf growth 48h	Pf growth 96h	HCV inhibitor	HCMV inh
CCOC(=O)c1sc2nc(CSc3ccccc3)nc(N3CCC(C(N)=O)CC3)c2c1C	3.3µM*	4.1µM*	?	?
O=C(c1cccc(Cl)c1)n1nc(-c2cccnc2)nc1NCc1ccccc1	/	/	/	8
Oc1ccc(Cl)cc1Cc1cc(Cl)ccc1O	?	?	?	-89*
Cc1csc2nc(COC(=O)c3ccc(NC(=O)C(C)C)cc3)cc(=O)n12	/	/	/	-34
CCN1Cc2cccc(C(=O)Nc3ccc(F)cc3)c2C1=O	/	/	/	-25
COC(=O)c1sccc1NC(=O)Nc1ccc(Cl)c(Cl)c1	94%	?	?	-71*
CC[n+]1c(/C=C/c2c[nH]c3ccccc23)ccc2cc(C)ccc21	?	11%	4.5µM*	-99*
O=C(/C=C/c1ccc(S(=O)(=O)N2CCOCC2)cc1)N1CCN(c2ccccc2)CC1	?	-17%	2µM*	?
CC(=O)Nc1ccccc1-c1nc2ccccc2n(CC(=O)c2ccc(C)c(C)c2)c1=O	/	/	/	4
Cc1ccc(S(=O)(=O)N2CCOC23CCN(S(=O)(=O)c2c(C)cc(C)cc2C)CC3)cc1	?	4.7µM*	?	-98*
CCC(=O)OC1C(N(C)C)CC(C)O[C@H]1O[C@H]1[C@H](C)[C@@H](O[C@H]2CC(OC)[C@@H](O)C(C)O2)[C@H](C)C(=O)O[C@@H](CC)[C@](C)(O)[C@@H](O)[C@H](C)C(=O)[C@@H](C)C[C@]1(C)O (stereo partly specified)	-16%	7.6µM*	/	/
CCC(=O)NC(c1ccc(C)cc1)c1ccc2cccnc2c1O (stereo unspecified)	4.7µM*	14%	?	-98*
CCCN(CCC)C(=O)c1cc(-c2ccc3c(c2)OCO3)nc2ccccc12	/	1.7µM*	?	/
CCOc1ccc(S(=O)(=O)N2CCCCC2)cc1NC(=O)c1cccnc1OCC	/	/	2%	-4
Clc1ccc(CSc2cnnc3ccccc23)cc1Cl	/	/	8%	-32
COc1ccc(-n2ncc(C(=O)N3CCN(Cc4ccccc4)CC3)c2C2CCN(C(=O)OC(C)(C)C)CC2)cc1	/	/	/	0
O=C(Nc1ccc2nc(-c3cccnc3)[nH]c2c1)C12CC3CC(CC(C3)C1)C2	12µM*	-26%	?	-23
O=C(O)CCC(=O)NNC(=O)CCCOc1ccc(Cl)cc1Cl	-6%	2%	-17%	?
COc1ccc(/C=N/NC(=O)c2ccc(O)cc2)cc1CN1CCCc2ccccc21	?	2.3µM*	?	61
CCCC(Oc1ccc(Br)cc1)c1nc2c3cc(OC)c(OC)cc3nc(=S)n2[nH]1 (stereo unspecified)	?	-27%	?	-86*
Cc1ccccc1OCCCSc1nc2ccccc2[nH]1	7%	10µM*	?	-70*
Cc1cccc(OCC(=O)Nc2nnc(S(=O)(=O)N3CCCCC3)s2)c1	19%	7.4µM*	20%	-26
CN1CCN(C(=O)C2CCCN(c3ncnc4c3nc3n4CCCCC3)C2)CC1 (stereo unspecified)	?	1%	12%	5
COc1cc(C(=O)NC(C)C2CC3CCC2C3)cc(OC)c1OC (stereo unspecified)	116%	-10%	-12%	109
COc1ccc(-n2nc3c(N4CCC(C(=O)NCc5cccc(F)c5)CC4)nnc(C)c3c2C)cc1	/	/	/	-20
SMILES	Pf growth 48h	Pf growth 96h	HCV inhibitor	HCMV inh
CCN(CC)S(=O)(=O)c1ccc(F)c(C(=O)NCCC(C)C)c1	-21%	4.1µM*	?	5
CC12CCC(c3c(CO)nn(-c4ccccc4)c31)C2(C)C (stereo unspecified)	?	10µM*	7%	23
Cn1nc(C(=O)NCc2ccco2)c2ccccc2c1=O	-3%	-1%	18%	-13
CC1(C)Cc2c(C#N)c(NCCN3CCOCC3)nc(-c3ccccc3)c2CO1	-19%	-17%	-30%	0
O=C(COC(=O)c1cccnc1)Nc1cccc(Cl)c1	-16%	4.7µM*	-8%	37
Cc1cc(CC(C)C)n(-c2nc3ccccc3c(=O)n2OCc2ccccc2)n1	?	12µM*	-6%	-25
COc1ccc(-c2csc(Nc3ccccn3)n2)cc1OC	148%	?	8.9µM*	21
CCOC(=O)N1CCN(C(=O)c2ccc(Cn3c(=S)[nH]c4cc(C(=O)OC)ccc4c3=O)cc2)CC1	?	?	-26%	-4
O=C(NCCc1ccccc1)C(=O)NCC(c1cccs1)S(=O)(=O)c1cccs1 (stereo unspecified)	/	/	/	-16
COc1ccc(-n2c(Cc3cccn3C)nnc2SCC(=O)Nc2nc(C)cs2)cc1	?	?	1%	-17
COC(=O)CCCC(=O)N1CCCC(CCC(=O)NCc2ccc(F)c(F)c2)C1 (stereo unspecified)	8.3µM*	5%	4%	9
CCc1ccccc1NC(=O)CSc1ncc2c(n1)-c1ccccc1N(C)S2(=O)=O	/	/	/	7
CCOCC(=O)Nc1nc2ccccc2s1	433%	15µM*	6%	18
COc1ccc(S(=O)(=O)CC(=O)c2cc(C)c(O)c(C)c2)cc1	-5%	-15%	-6%	-39
O=C(N/N=C/c1cc(Br)ccc1O)c1ccncc1	2.6µM*	1.7µM*	?	0
CCOc1ccc(N(C(=O)c2cnsn2)C(C(=O)NC2CCCCC2)c2ccncc2)cc1 (stereo unspecified)	?	1.2µM*	-4%	-9
COc1ccc(C2=NN(c3nc(-c4ccc(CNC(C)=O)cc4)cs3)C(c3ccco3)C2)cc1 (stereo unspecified)	3.7µM*	?	-15%	?
C/C(=N\NC(=O)c1nnn(-c2nonc2N)c1CN(C)c1ccccc1)c1ccc(O)cc1	5%	26%	0%	-60*
CC(C)c1ccc(NC(=O)Cn2c(=O)n(Cc3nc(-c4ccccc4)no3)c(=O)c3cc4c(cc32)OCO4)cc1	/	/	/	27
Cc1noc(C(=O)Nc2ccc(F)cc2F)c1Cl	74%	57%	14%	1
COc1ccc(S(=O)(=O)N2CCOCC2)cc1NC(=O)c1ccccc1-c1ccc(C(F)(F)F)cc1	?	?	-13%	?
Cc1cc(C)c(NC(=O)CCCn2c(C)c3cnn(-c4ccccc4)c(=O)c3c2C)c(C)c1	/	/	/	-20
CN(C)S(=O)(=O)c1ccc(NC(=O)CSc2nc3ccccc3n2-c2ccccc2)cc1	5.9µM*	2.3µM*	?	?
O=S1(=O)c2cccc3cccc(c23)N1CCCN1CCN(c2ccc(F)cc2)CC1	-15%	-26%	/	/
CCN1[C@@H]2c3cccc(=O)n3C[C@H]1[C@H](CO)[C@H]2C(=O)OC	/	/	/	-5
O=C(c1ccc([N+](=O)[O-])o1)N1CCN(c2nc3ccc(F)cc3s2)CC1	2.3µM*	1.2µM*	?	-36
COc1cc(/C=N/Nc2nc(Nc3ccccc3)nc(N3CCCCC3)n2)ccc1OCC(=O)O	130%	?	20%	-36
COc1ccc(Cl)cc1C(=O)NNC(=O)CNC(=O)c1ccco1	/	/	5%	-99*
COc1ccc(-c2c(C)c3ccc(O)c(CN4CCCCC4C)c3oc2=O)cc1OC (stereo unspecified)	/	/	/	3

Bioassay records as filed in PubChem.
